Our source for the outcome and AC50 values is PubChem BioAssay (EPA / NIEHS).

Holding throughout (conditions): mRNA level, 48 h; actives raise or lower the signal
Read-out in experiment [1]: ABC Transporter (ABCB11), ABCB11 (gene 8647)
The experiment is described as follows: LTEA_HepaRG_ABCB11: Life Technologies and Expression Analysis (LTEA) Assay for ABC Transporter (ABCB11) using HepaRG (AID 2283463). An outline of the steps:
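HepaRG, 48 h exposure, 8-pt half-log CRC top 100 uM, 0.5% DMSO vehicle, duplicates. Readout: TaqMan qRT-PCR of ABCB11 mRNA, housekeeping-normalized (ACTB/GAPDH/POLR2A). Bidirectional fit vs DMSO baseline.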

Read-out in experiment [2]: Broad substrate specificity ATP-binding cassette transporter ABCG2 (Homo sapiens) (UniProt Q9UNQ0)
The experiment is described as follows: LTEA_HepaRG_ABCG2: Life Technologies and Expression Analysis (LTEA) Assay for ABC Transporter (ABCG2) using HepaRG (AID 2283465). The method, boiled down: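 HepaRG, 48 h exposure, 8-pt half-log series from 100 uM, 0.5% DMSO vehicle, duplicates. Readout: ABCG2 transcript by qRT-PCR (Fluidigm array), housekeeping-normalized; bidirectional curve fit relative to DMSO baseline.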

Read-out in experiment [3]: ATP-citrate lyase (ACLY), ACLY (gene 47)
The experiment is described as follows: LTEA_HepaRG_ACLY: Life Technologies and Expression Analysis (LTEA) Assay for ATP-citrate lyase (ACLY) using HepaRG (AID 2283466). An outline of the steps:
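qRT-PCR readout of ACLY transcript after 48 h chemical treatment of HepaRG cells; expression normalized to three housekeeping genes. Eight-point half-log series, highest 100 uM, 0.5% DMSO vehicle. Gain or loss fitted against DMSO baseline.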

Read-out in experiment [4]: Peroxisomal acyl-coenzyme A oxidase 1 (ACOX1) gene, ACOX1 (gene 51)
The experiment is described as follows: LTEA_HepaRG_ACOX1: Life Technologies and Expression Analysis (LTEA) Assay for Peroxisomal acyl-coenzyme A oxidase 1 (ACOX1) gene using HepaRG (AID 2283467). The method, boiled down: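 HepaRG, 48 h chemical exposure, 8-pt half-log series from 100 uM top, 0.5% DMSO vehicle, duplicates. Readout: ACOX1 mRNA by Fluidigm qRT-PCR, housekeeping-normalized; bidirectional fit vs DMSO baseline.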

Read-out in experiment [5]: Alkaline Phosphatase, Placental (ALPP) gene, ALPP (gene 250)
The experiment is described as follows: LTEA_HepaRG_ALPP: Life Technologies and Expression Analysis (LTEA) Assay for Alkaline Phosphatase, Placental (ALPP) gene using HepaRG (AID 2283468). The method, boiled down: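 Differentiated human HepaRG cells were plated and cultured 48 h, then exposed in duplicate for 48 h in serum-free induction medium to eight half-log concentrations from 100 uM in 0.5% DMSO. ALPP mRNA was measured by TaqMan qRT-PCR, normalized to ACTB, GAPDH, POLR2A.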

Read-out in experiment [6]: Bcl-2 (BAX) gene, BAX (gene 581)
The experiment is described as follows: LTEA_HepaRG_BAX: Life Technologies and Expression Analysis (LTEA) Assay for Bcl-2 (BAX) gene using HepaRG (AID 2283470). An outline of the steps:
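Gene expression measured by Fluidigm qRT-PCR with three housekeeping genes for normalisation. HepaRG cells, plated 48 h beforehand, treated 48 h at up to 100 uM (8-point, half-log) in 0.5% DMSO. Bidirectional fitting versus DMSO.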

Read-out in experiment [7]: adenosine kinase (ADK) gene, ADK (gene 132)
The experiment is described as follows: LTEA_HepaRG_ADK: Life Technologies and Expression Analysis (LTEA) Assay for adenosine kinase (ADK) gene using HepaRG (AID 2283471). An outline of the steps: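 HepaRG (human liver), 48 h chemical exposure, 8-pt half-log series, top 100 uM, 0.5% DMSO vehicle. Readout: ADK mRNA by qRT-PCR vs housekeeping genes; bidirectional curve fit relative to DMSO baseline.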

Read-out in the next experiment: BCL2L11 (gene 10018)
The experiment is described as follows: LTEA_HepaRG_BCL2L11: Life Technologies and Expression Analysis (LTEA) Assay for Bcl-2 (BCL2L11) gene using HepaRG (AID 2283473). An outline of the steps: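 Differentiated human HepaRG cells in serum-free induction medium were exposed in duplicate for 48 h to eight concentrations (top 100 uM, half-log steps, 0.5% DMSO). BCL2L11 mRNA was quantified by TaqMan qRT-PCR, normalized to ACTB/GAPDH/POLR2A, bidirectional fit versus DMSO.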

Read-out in experiment [8]: Apolipoprotein A-V (APOA5) gene, APOA5 (gene 116519)
The experiment is described as follows: LTEA_HepaRG_APOA5: Life Technologies and Expression Analysis (LTEA) Assay for Apolipoprotein A-V (APOA5) gene using HepaRG (AID 2283474). An outline of the steps: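 Differentiated human HepaRG cells were exposed in duplicate for 48 h to eight half-log concentrations from 100 uM in 0.5% DMSO. APOA5 mRNA was quantified by TaqMan qRT-PCR, normalized to ACTB, GAPDH and POLR2A, and fitted bidirectionally against DMSO.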

Read-out in experiment [9]: Apoptosis regulator Bcl-2 (Homo sapiens) (UniProt P10415)
The experiment is described as follows: LTEA_HepaRG_BCL2: Life Technologies and Expression Analysis (LTEA) Assay for Bcl-2 gene using HepaRG (AID 2283475). The method, boiled down:
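qRT-PCR of BCL2 transcript, normalized to three housekeeping genes (ACTB, GAPDH, POLR2A), after 48 h chemical exposure of HepaRG cells; concentrations top 100 uM with half-log dilutions, 0.5% DMSO vehicle, duplicates; changes up or down fitted relative to vehicle.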

Read-out in experiment [10]: Bcl-2 (BID) gene, BID (gene 637)
The experiment is described as follows: LTEA_HepaRG_BID: Life Technologies and Expression Analysis (LTEA) Assay for Bcl-2 (BID) gene using HepaRG (AID 2283476). The method, boiled down:
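Duplicate 48 h treatments of HepaRG cells in serum-free induction medium spanned 100 uM downward in half-log steps, 0.5% DMSO. Transcript change quantified by qRT-PCR against three housekeeping genes, fitted up or down versus DMSO.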

Read-out in another experiment: Caspase-3 (Homo sapiens) (UniProt P42574)
The experiment is described as follows: LTEA_HepaRG_CASP3: Life Technologies and Expression Analysis (LTEA) Assay for cysteine-aspartic acid protease (CASP3) using HepaRG (AID 2283477). An outline of the steps:
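Differentiated human HepaRG cells in serum-free induction medium were exposed 48 h to 8-point half-log concentrations from 100 uM (0.5% DMSO vehicle). CASP3 mRNA was measured by qRT-PCR, normalised to ACTB, GAPDH and POLR2A, with bidirectional fitting against DMSO.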

Read-out in experiment [11]: Cytochrome P450 (CYP24A1), CYP24A1 (gene 1591)
The experiment is described as follows: LTEA_HepaRG_CYP24A1: Life Technologies and Expression Analysis (LTEA) Assay for Cytochrome P450 (CYP24A1) using HepaRG (AID 2283478). The method, boiled down:
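Differentiated HepaRG cells, pre-cultured 48 h, were exposed in duplicate for 48 h in serum-free induction medium to 8 half-log concentrations (top 100 uM, 0.5% DMSO). CYP24A1 mRNA was quantified by TaqMan qRT-PCR, normalized to ACTB/GAPDH/POLR2A, fitted bidirectionally versus DMSO.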

Read-out in experiment [12]: Cytochrome P450 (CYP1A2), CYP1A2 (gene 1544)
The experiment is described as follows: LTEA_HepaRG_CYP1A2: Life Technologies and Expression Analysis (LTEA) Assay for Cytochrome P450 (CYP1A2) using HepaRG (AID 2283479). The method, boiled down:
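Differentiated human HepaRG cells in serum-free induction medium were exposed in duplicate for 48 h to 8-point half-log concentrations up to 100 uM in 0.5% DMSO. CYP1A2 mRNA measured by qRT-PCR, normalized to ACTB, GAPDH, POLR2A; bidirectional fit vs DMSO.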

Read-out in experiment [13]: Cytochrome P450 (CYP2B6), CYP2B6 (gene 1555)
The experiment is described as follows: LTEA_HepaRG_CYP2B6: Life Technologies and Expression Analysis (LTEA) Assay for Cytochrome P450 (CYP2B6) using HepaRG (AID 2283481). The method, boiled down:
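Differentiated HepaRG cells, serum-free induction medium, exposed 48 h in duplicate to 8-point half-log concentrations from 100 uM in 0.5% DMSO. CYP2B6 mRNA by qRT-PCR, normalized to ACTB, GAPDH, POLR2A; bidirectional fit versus DMSO.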

Read-out in experiment [14]: Cytochrome P450 2C19 (Homo sapiens) (UniProt P33261)
The experiment is described as follows: LTEA_HepaRG_CYP2C19: Life Technologies and Expression Analysis (LTEA) Assay for CYP2C19 using HepaRG (AID 2283482). The method, boiled down:
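Differentiated human HepaRG cells were exposed for 48 h in serum-free induction medium to 8 concentrations (top 100 uM, half-log steps, 0.5% DMSO). CYP2C19 mRNA was measured by qRT-PCR, normalized to ACTB/GAPDH/POLR2A, and fitted bidirectionally against DMSO.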

Read-out in experiment [15]: Bcl-2 (BAD) gene, BAD (gene 572)
The experiment is described as follows: LTEA_HepaRG_BAD: Life Technologies and Expression Analysis (LTEA) Assay for Bcl-2 (BAD) gene using HepaRG (AID 2283469). The method, boiled down: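 HepaRG, 48 h exposure, 8-pt half-log curve from 100 uM in 0.5% DMSO, duplicates. Readout: TaqMan qRT-PCR for BAD mRNA, housekeeping-normalised (ACTB/GAPDH/POLR2A); gain or loss fitted against DMSO baseline.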

Read-out in experiment [16]: Alpha-fetoprotein (AFP) gene, AFP (gene 174)
The experiment is described as follows: LTEA_HepaRG_AFP: Life Technologies and Expression Analysis (LTEA) Assay for Alpha-fetoprotein (AFP) gene using HepaRG (AID 2283472). The method, boiled down:
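AFP transcript measured by TaqMan qRT-PCR with three housekeeping genes for normalization, after 48 h chemical treatment of HepaRG cells (top 100 uM, half-log steps, 0.5% DMSO). Gain or loss fitted against vehicle.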

Active and inactive are the calls of the source. Rule for the calls: active = hit-call score of the fitted dose curve at least 0.9, where 1 is the maximum; inactive = score below 0.9.

Sequence of Apoptosis regulator Bcl-2 (Homo sapiens) (P10415 whole entry, looked up): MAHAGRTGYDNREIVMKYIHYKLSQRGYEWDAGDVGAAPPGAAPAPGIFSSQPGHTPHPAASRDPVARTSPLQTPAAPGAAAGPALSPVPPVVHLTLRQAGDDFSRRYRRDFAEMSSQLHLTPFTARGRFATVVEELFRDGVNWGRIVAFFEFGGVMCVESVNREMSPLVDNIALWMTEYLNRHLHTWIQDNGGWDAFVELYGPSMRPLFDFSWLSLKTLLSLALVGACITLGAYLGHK
Sequence of Cytochrome P450 2C19 (Homo sapiens) (P33261 whole entry, looked up): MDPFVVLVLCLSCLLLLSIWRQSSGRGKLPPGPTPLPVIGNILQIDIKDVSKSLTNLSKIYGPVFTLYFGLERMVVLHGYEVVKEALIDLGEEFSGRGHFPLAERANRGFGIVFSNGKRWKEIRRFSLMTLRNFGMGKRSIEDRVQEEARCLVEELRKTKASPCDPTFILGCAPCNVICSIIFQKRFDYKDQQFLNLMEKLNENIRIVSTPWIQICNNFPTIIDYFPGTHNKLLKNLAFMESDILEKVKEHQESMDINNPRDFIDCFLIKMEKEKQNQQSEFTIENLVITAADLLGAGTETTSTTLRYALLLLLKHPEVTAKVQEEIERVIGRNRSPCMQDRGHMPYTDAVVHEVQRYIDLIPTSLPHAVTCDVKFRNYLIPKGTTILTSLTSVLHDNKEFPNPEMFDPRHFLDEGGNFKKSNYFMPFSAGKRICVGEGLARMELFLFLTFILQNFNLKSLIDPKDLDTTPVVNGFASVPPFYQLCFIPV
Sequence of Broad substrate specificity ATP-binding cassette transporter ABCG2 (Homo sapiens) (Q9UNQ0 whole entry, looked up): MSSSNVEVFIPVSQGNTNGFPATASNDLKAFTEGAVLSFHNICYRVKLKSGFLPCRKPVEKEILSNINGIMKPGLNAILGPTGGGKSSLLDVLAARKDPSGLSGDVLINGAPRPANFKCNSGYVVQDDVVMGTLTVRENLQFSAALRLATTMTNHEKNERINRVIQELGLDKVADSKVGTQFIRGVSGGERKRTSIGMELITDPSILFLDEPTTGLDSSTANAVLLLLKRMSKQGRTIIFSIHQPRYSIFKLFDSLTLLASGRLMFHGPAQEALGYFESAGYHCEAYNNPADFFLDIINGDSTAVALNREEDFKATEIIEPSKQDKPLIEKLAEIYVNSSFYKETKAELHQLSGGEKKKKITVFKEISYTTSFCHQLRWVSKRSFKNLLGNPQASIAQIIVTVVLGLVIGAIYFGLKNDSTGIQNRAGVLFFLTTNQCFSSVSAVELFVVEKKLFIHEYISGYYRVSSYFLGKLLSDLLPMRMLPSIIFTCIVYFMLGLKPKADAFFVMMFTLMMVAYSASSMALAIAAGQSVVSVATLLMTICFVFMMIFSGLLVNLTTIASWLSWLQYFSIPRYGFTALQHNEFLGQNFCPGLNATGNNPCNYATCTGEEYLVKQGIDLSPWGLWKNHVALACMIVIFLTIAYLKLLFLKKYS
Sequence of Caspase-3 (Homo sapiens) (P42574 whole entry, looked up): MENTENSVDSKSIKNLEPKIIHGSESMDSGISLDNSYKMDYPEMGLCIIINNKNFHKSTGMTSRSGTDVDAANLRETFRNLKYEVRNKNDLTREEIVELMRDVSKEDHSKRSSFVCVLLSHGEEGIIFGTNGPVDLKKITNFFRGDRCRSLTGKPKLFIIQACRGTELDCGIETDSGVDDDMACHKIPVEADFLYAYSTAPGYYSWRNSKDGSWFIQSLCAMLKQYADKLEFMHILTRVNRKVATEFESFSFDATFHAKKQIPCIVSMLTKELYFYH

The term AC50 denotes the concentration giving half of the maximal activity seen. Turning to `CC(C)CCCCCCOC(=O)c1ccc(C(=O)OCCCCCCC(C)C)c(C(=O)OCCCCCCC(C)C)c1`, the call in experiment [1], in [2], in experiment [3], in experiment [4], in experiment [5] and in experiment [6] was inactive. For the same compound, the compound was classed as inactive (in experiment [7]; with BCL2L11 (gene 10018); in experiment [8]; in experiment [9]; in experiment [10]; in the experiment with Caspase-3 (Homo sapiens)). For the same compound, the compound was classed as inactive in experiment [11], in [13] and in experiment [14]. The concentration at half-maximal activity (AC50) in experiment [12] was 14.4 µM (active).
Turning to `O=P(OC(CCl)CCl)(OC(CCl)CCl)OC(CCl)CCl`, the AC50 in [1] is 66.6 µM (active); in [2], 78.5 µM (active); in experiment [3], 75.9 µM (active); in experiment [5], 0.259 µM (active); in experiment [6], 84.5 µM (active); in experiment [7], 0.272 µM (active). The concentration at half-maximal activity (AC50) is 15.8 µM (active) in experiment [16]; 83.8 µM (active) with BCL2L11 (gene 10018); 50 µM (active) in [8]; 88.3 µM (active) in experiment [9]; 0.232 µM (active) in [10]; 80 µM (active) in [12]. The AC50 in experiment [14] is 84.9 µM (active). Moreover, the result (in experiment [4]; in experiment [15]; with Caspase-3 (Homo sapiens); in [11]) was inactive.
In the case of `COc1ccc(-n2nc(C(F)F)cc2-c2ccc(S(C)=O)cc2)cc1` (centres undefined), the AC50 in [1] is 17.3 µM (active); in experiment [12], 50 µM (active); in experiment [13] it was 13.4 µM (active); in [14], 26.8 µM (active). For the same compound, the call in experiment [2], in experiment [3], in experiment [4], in experiment [5], in experiment [15] and in experiment [6] was inactive. In addition, the outcome (in experiment [7]; in experiment [16]; in the experiment with BCL2L11 (gene 10018); in experiment [8]; in [9]; in experiment [10]) was inactive. In addition, the call (in the experiment with Caspase-3 (Homo sapiens); in experiment [11]) was inactive.
Turning to `COCCOCCOCCOC`, the call in experiment [1], in experiment [2], in experiment [3], in experiment [4], in experiment [5] and in [15] was inactive. Moreover, the compound was called inactive (in [6]; in [7]; in experiment [16]; in the experiment with BCL2L11 (gene 10018); in experiment [8]; in experiment [9]). The call (in experiment [10]; with Caspase-3 (Homo sapiens); in experiment [11]; in [12]; in experiment [13]; in [14]) was inactive.
